Data: PubChem BioAssay
The source made the active and inactive calls.

Assay: E. coli acrAB mutant growth effects, primary screen, E. coli filamentation inducers, strain DRC39, OD650, 48 h (AID 1179);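 note: screen aims at cell division blockers that make cells filament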
Details: E. coli DRC39 delta-acrAB growth, higher = more signal, called active from +8 up or from −8 down

z-score, inactive:
CN(C)CCCNC(=O)[C@@H]1c2ccccc2C(=O)N(Cc2ccccc2)[C@H]1c1ccc(CO)cc1 -0.136
COc1ccc([Si](C)(C)[C@H]2[C@H](CC(=O)N3CCC[C@H]3CO)O[C@@]3(C(=O)N(Cc4cccc(N5C(=O)COc6ccccc65)c4)c4ccccc43)[C@@H]2C)cc1 1.32
C=CC[C@]1(C(=O)NCc2ccccc2)N=C(c2ccc(OCCCO)cc2)O[C@H]1c1ccccc1 -0.126
COC(=O)[C@@]1(Cc2ccc(F)cc2)[C@H]2c3cc(C(=O)N(C)C)n(Cc4ccc(OC)c(OC)c4)c3C[C@H]2CN1C(=O)c1ccccc1 -1.45
O=C(CS)NCCCCCNC(=O)[C@H]1C[C@H]2C(=O)N3CCC[C@H]3C(=O)N2[C@H]1c1cccc(OCCO)c1 0.36
Cn1cccc1C(O)C1C=CC2C(=O)NC(=O)C2N1Nc1ccccn1 (configuration not stated) -0.204
O=C1O[C@@H](c2ccccc2)[C@@H](c2ccccc2)N2[C@@H](c3ccc(OCCO)cc3)[C@]3(C(=O)Nc4ccccc43)[C@@H](C(=O)N3CCN(c4ncccn4)CC3)[C@H]12 1.07
COC(=O)c1c(CC[C@@H](CO)NC(=O)N[C@H](Cc2ccccc2)Cn2cc(-c3ccccc3N)nn2)oc(C(C)=O)c1C(=O)OC 0.561
COC(=O)[C@@H]1N=C(c2ccc(OCCCO)cc2)O[C@@H]1c1ccccc1N=[N+]=[N-] 0.995
CCOC(=O)C1=CC[C@H]2C(=O)N(CC)C(=O)[C@@H]12 -0.196
C=C(/C(=C/C[C@H](OC(C)=O)c1ccc(OCCO)cc1)c1cnc2ccccc2c1)C(C)C -0.511
N#Cc1ccc(NN2C(C(O)c3cc(C(F)(F)F)cc(C(F)(F)F)c3)C=CC3C(=O)N(c4ccccc4)C(=O)C32)cc1 (configuration not stated) -0.56
COCCOC(=O)N1C(=O)[C@@]2(c3cc(C#CCNC(N)=O)ccc31)[C@H](c1ccccc1OCCO)N1[C@H](c3ccccc3)[C@H](c3ccccc3)OC(=O)[C@H]1[C@@H]2C(=O)N1CCN(c2ncccn2)CC1 1.18
CC(C)[Si]1(C(C)C)O[C@@H](c2ccccc2)c2cc(C3CC3)nc(-c3ccccc3)c21 -0.785
COc1ccc([Si](C)(C)[C@@H]2[C@@H](CC(=O)N3CCC[C@H]3CO)O[C@]3(C(=O)N(Cc4cccc(N5CCC5=O)c4)c4ccccc43)[C@H]2C)cc1 0.388
CN(C)c1ccc(C(O)C2C=CC3C(=O)N(c4ccccc4)C(=O)C3N2Nc2ccccc2F)cc1 (configuration not stated) -1.08
CCCCCN1CC=CC23O[C@@H]4C=CCOC(=O)[C@@H]4[C@H]2C(=O)N(CCCCCCO)[C@@H]3C1=O (some centres not stated) 0.225
CC(C)(C)OC(=O)CC[C@]1(C(N)=O)COC(c2ccc(OCCCO)cc2)=N1 0.381
CC(C)(C)OC(=O)CC[C@]1(C(=O)NCc2ccccc2)N=C(c2ccc(OCCCO)cc2)O[C@H]1c1ccccc1 0.03
COc1ccc(CCNC(=O)[C@@H]2c3ccccc3C(=O)N(c3ccc(C)cn3)[C@H]2c2ccc(CO)cc2)cc1 -0.113
CC1CC/C=C\[C@H]2OC34C=CCN(Cn5nnc6ccccc65)C(=O)[C@H]3N(CCO)C(=O)[C@@H]4C2C(=O)O1 (some centres not stated) -0.108
C[N+](C)(C)CCCCCCNC(=O)[C@@H]1C[C@@H]2C(=O)N3CCC[C@H]3C(=O)N2[C@@H]1c1cccc(OCCO)c1 -0.514
CN1C(=O)[C@@]2(CCC(=O)OC(C)(C)C)N=C(c3ccc(OCCCO)cc3)O[C@H]2c2ccccc21 0.767
COCC1=C2[C@@H](CCc3ccccc3)OB(O)C[C@@H]2n2c(=O)n(-c3ccccc3)c(=O)n2C1 0.545
CCCCC(=C=CC[C@H](O)c1ccccc1OCCO)C[C@H](O)COCc1ccccc1 0.0347
COCCOC(=O)N1C(=O)[C@@]2(c3cc(C#CCNC(N)=O)ccc31)[C@H](c1ccc(O)cc1)N1[C@H](c3ccccc3)[C@H](c3ccccc3)OC(=O)[C@H]1[C@@H]2C(=O)N1CCCCCCC1 -0.188
CC(C)NC(=O)[C@@H]1c2ccccc2C(=O)N(CC23CC4CC(CC(C4)C2)C3)[C@H]1c1ccc(CO)cc1 1.59
